Test results from PubChem BioAssay (EPA / NIEHS).
The source made the active and inactive calls. The calls were made as follows: active = hit-call score of the fitted dose curve at least 0.9, where 1 is the maximum; inactive = score below 0.9.

Experiment: ATG_E_Box_CIS: Attagene CIS-FACTORIAL HepG2 Assay for human Enhancer Box (E-box) (AID 2282936)
Conditions: HepG2 E-box cis-reporter transcription, actives raise or lower the signal
Method: ATG_CIS is a cell-based, multiplexed-readout assay that uses HepG2, a human liver cell line, with measurements taken at 24 hours after chemical dosing in a 24-well plate.ATG_E_Box_CIS is one of 52 assay component(s) measured or calculated from the ATG_CIS assay. It is designed to make measurements of mRNA induction, a form of inducible reporter, as detected with fluorescence intensity signals by Reverse transcription polymerase chain reaction (RT-PCR) and Capillary electrophoresis technology.Data from the assay component ATG_E_Box_CIS was analyzed into 1 assay endpoint. This assay endpoint, ATG_E_Box_CIS, was analyzed with bidirectional fitting relative to DMSO as the negative control and baseline of activity. Using a type of inducible reporter, measures of mRNA for gain or loss-of-signal activity can be used to understand the reporter gene at the transcription factor-level as they relate to the gene USF1. Furthermore, this assay endpoint can be referred to as a primary readout, because this assay has produced multiple assay endpoints where this one serves a reporter gene function. To generalize the intended target to other relatable targets, this assay endpoint is annotated to the dna binding intended target family, where the subfamily is basic helix-loop-helix protein.
Human liver HepG2 cells are transiently transfected with multiple reporter transcription units (MRTUs) in 6-well plates using FuGene 6 reagent (Roche; 3 ml FuGene/1 mg DNA). The MRTU constructs are regulated by a cis-regulating element (promoter). […] A major difference between the CIS and TRANS system is that in CIS activities of endogenous TFs are measured, whereas the TRANS assay evaluates changes in activities of exogenous, chimeric NR-Gal4 proteins. […] At the end of 24 hour incubation, total RNA was isolated using TriZol reagent (Invitrogen). The isolated RNA is then reverse-transcribed using oligo(dT) primer and Mo-MLV reverse transcriptase (Invitrogen) with DNAse I (Ambion) treatment for 30 min. The one-tenth of the produced cDNA was amplified by PCR using Taq DNA polymerase (Invitrogen) and two reporter sequence-specific primers. The PCR products were fluorescently labeled by primer extension with 6-arboxyfluorescein (6-FAM) 5'-labeled reporter sequence-specific primer (2 min at 95 C, 20 s at 68 C and 10 min at 72 C) and these products were digested with 5U of HpaI (New England Biolabs) for 2h at 37 C. The fragments were purified using Qiaquick PCR columns (Qiagen), analyzed on an ABI 3130xL genetic analyzer (Applied Biosystems) with peak positions identified by using a set of X-rhodamine (ROX)-labeled MapMarker1000 molecular weight standards (BioVentures). The raw capillary electrophoresis data was processed using Attagraph software (Attagene).

Compound	outcome	AC50
O=C(c1ccccc1)C(O)c1ccccc1 (stereo not given)	inactive	–
CCc1cc(Cc2cc(CC)cc(C(C)(C)C)c2O)c(O)c(C(C)(C)C)c1	inactive	–
CCC(Cl)C(Cl)C(Cl)CC(Cl)C(Cl)C(C)Cl (stereo not given)	–	83.9 µM (active)
CCOc1ccc(NC(=O)CC(C)=O)cc1	inactive	–
OCCc1ccccc1	inactive	–
C=Cc1ccncc1	–	46.1 µM (active)
CCc1cc(C(C)(C)C)c(O)c(C(C)(C)C)c1	–	24.4 µM (active)
CCC(=O)OCCOc1ccccc1	inactive	–
CN(C)C(=S)SC(=S)N(C)C	inactive	–
COc1cccc(OC)c1O	inactive	–
CC(CN=Cc1ccccc1O)N=Cc1ccccc1O (stereo not given)	inactive	–
Cc1c(C2(c3cc(Br)c(O)c(Br)c3C)OS(=O)(=O)c3ccccc32)cc(Br)c(O)c1Br	inactive	–
C=CC(=O)OCCC#N	inactive	–
OCC(O)c1ccccc1 (stereo not given)	inactive	–
COS(=O)(=O)O	inactive	–
CC(=O)O[C@H]1C[C@@H]2CC[C@@]1(C)C2(C)C	inactive	–
Cc1cc(S(=O)(=O)O)ccc1N=Nc1c(O)ccc2ccccc12	inactive	–
CCCC(=O)c1ccccc1	inactive	–
O=CCc1ccccc1	inactive	–
CCCCCCCCCC(=O)OC	inactive	–

Compound	outcome	AC50
NC1CCCCC1N (stereo not given)	inactive	–
C1=CC2C3C=CC(C3)C2C1 (stereo not given)	inactive	–
Cc1occc(=O)c1OC(=O)C(C)C	inactive	–
NCc1ccco1	inactive	–
CCCOCCO	inactive	–
Cc1ncc([N+](=O)[O-])n1CCO	inactive	–
ClC(c1ccccc1)(c1ccccc1)c1ccccc1	inactive	–
CCC(C)S (stereo not given)	inactive	–
Cc1c(OCC(F)(F)F)ccnc1CS(=O)c1nc2ccccc2[nH]1 (stereo not given)	inactive	–
C=C1C[C@]23C[C@@]1(O)CC[C@H]2[C@@]12C=C[C@H](O)[C@@](C)(C(=O)O1)[C@H]2[C@@H]3C(=O)O	inactive	–
Cc1c(Cl)cccc1[N+](=O)[O-]	inactive	–
CC1(C)CCC[C@]2(C)[C@H]3CCO[C@]3(C)CC[C@@H]12	–	58.3 µM (active)
CCCCC1CCC(O)CC1 (stereo not given)	inactive	–
C=C[Si]1(C)O[Si](C)(C=C)O[Si](C)(C=C)O[Si](C)(C=C)O1 (stereo not given)	inactive	–
CCCCCC(C=O)=Cc1ccccc1	inactive	–
CC/C=C\CC/C=C/CO	inactive	–
C=CC(=O)OCCCC	inactive	–
COc1ccc(CCC(C)=O)cc1	inactive	–
COCCc1ccc(OCC(O)CNC(C)C)cc1 (stereo not given)	inactive	–
O=C(Nc1ccc([N+](=O)[O-])cc1)Nc1ccc([N+](=O)[O-])cc1 (tested in a mixture with another compound)	inactive	–
